# The source made the active and inactive calls. Unless noted, no rule for the calls is given here.
# Key:
# [1] = system: Wnt5a (protein binding on small-molecule microarray); experiment: Wnt5a binders on small-molecule microarray, primary screen, biophysical, 635/667 nm fluorescence (AID 1142); conditions: 635 nm fluorescence, higher = more signal;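 also: fluorescence read at 667 nm with signal to noise per printed feature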
# [2] = cell viability in Huh7 cells, primary screen, cytotoxicity control for HCV replication inhibitor project, CellTiter-Glo luminescence, basal, 48 h (AID 1143); conditions: Huh7 HCV replicon, higher = more signal, called active from +8 up or from −8 down;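 also: Huh7 hepatoma cells carrying a hepatitis C replication reporter with no stimulus; test concentration not given here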
# [3] = P. aeruginosa biofilm formation inhibitors, primary screen, PAO1 strain, BacTiter-Glo luminescence, LB-PBS (AID 1144); conditions: 12 h, higher = more signal
# [4] = CREB reporter modulators without forskolin, primary screen, cell-based, PC12, CRE-LacZ reporter, unstimulated (AID 1145); conditions: no forskolin, luminescence, 4.5 h, higher = more signal, called active from +8 up or from −8 down
# [5] = CREB reporter modulators under forskolin, primary screen, cell-based, PC12, CRE-LacZ reporter, forskolin-stimulated (AID 1146); conditions: luminescence, 4.5 h, higher = more signal, called active from +8 up or from −8 down;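 also: PC12 cells with 6xCRE LacZ reporter stimulated by forskolin 10 µM; beta-galactosidase reporter signal reflecting CREB driven transcription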
# [6] = molecular target: Streptavidin (Streptomyces avidinii) (UniProt P22629); experiment: streptavidin binders on small-molecule microarray, primary screen, artefact control for SMM compound annotation, biophysical, 635/667 nm fluorescence (AID 1147); conditions: streptavidin binding, higher = more signal;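 also: signal reflects streptavidin binding to arrayed compounds as a control protein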
# [7] = small-molecule binders of probe aInhba, primary screen, biochemical, small-molecule microarray, 635/667 nm fluorescence (AID 1148); conditions: higher = more signal;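 also: score merges 667nm spot fluorescence with signal-to-noise for antibody binding to printed compounds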
# Torsin-1A (Homo sapiens) [8] = molecular target: Torsin-1A (Homo sapiens) (UniProt O14656); experiment: torsin A binders from cell lysate, primary screen, small-molecule microarray, wild-type, 635/667 nm (AID 1149); conditions: COS7 hTOR1A-WT lysate, 635 nm fluorescence, higher = more signal
# Torsin-1A (Homo sapiens) [9] = molecular target: Torsin-1A (Homo sapiens) (UniProt O14656); experiment: small-molecule binders of mutant TOR1A in lysate, primary screen, cell lysate, small-molecule microarray, COS7 lysate, 635/667 nm fluorescence (AID 1150); conditions: COS7 hTOR1A mutant lysate, 635 nm fluorescence, higher = more signal;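 also: score pools 667 nm emission and signal to noise measuring lysate protein binding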
# [10] = system: Sonic hedgehog protein (Shh); experiment: small-molecule binders of Shh protein, primary screen, biochemical, small-molecule microarray, 635/667 nm fluorescence (AID 1151); conditions: small-molecule microarray binding, 635 nm fluorescence; higher = more signal;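 also: Shh protein binding to compounds spotted on small-molecule microarray slides; score combines spot fluorescence intensity with signal-to-noise across triplicate slides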
# Sequence of Streptavidin (Streptomyces avidinii) (P22629 whole entry, looked up): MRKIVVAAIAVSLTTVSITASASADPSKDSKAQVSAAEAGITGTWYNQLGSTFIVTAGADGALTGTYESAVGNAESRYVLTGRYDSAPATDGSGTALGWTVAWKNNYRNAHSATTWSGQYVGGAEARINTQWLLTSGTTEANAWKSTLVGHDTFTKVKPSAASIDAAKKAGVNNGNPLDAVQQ
# Sequence of Torsin-1A (Homo sapiens) (O14656 whole entry, looked up): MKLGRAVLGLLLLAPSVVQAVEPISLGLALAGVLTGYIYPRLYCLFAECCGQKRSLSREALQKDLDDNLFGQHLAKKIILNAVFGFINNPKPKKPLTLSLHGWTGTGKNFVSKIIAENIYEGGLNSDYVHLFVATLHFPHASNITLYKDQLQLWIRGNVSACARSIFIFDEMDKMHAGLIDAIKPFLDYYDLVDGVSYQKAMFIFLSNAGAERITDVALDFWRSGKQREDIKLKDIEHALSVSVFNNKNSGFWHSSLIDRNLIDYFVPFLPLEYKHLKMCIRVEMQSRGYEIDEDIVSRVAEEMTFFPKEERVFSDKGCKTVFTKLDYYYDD
Structure (SMILES),composite z-score [1],z-score [2],z-score [3],z-score [4],z-score [5],composite z-score [6],composite z-score [7],composite z-score (Torsin-1A (Homo sapiens) [8]),composite z-score (Torsin-1A (Homo sapiens) [9]),composite z-score [10]
CCC[C@@H]1C=C(C(=O)O)[C@H](c2ccc(C)cc2)N1S(=O)(=O)c1ccc(C)cc1,0.0266,0.224 (inactive),-0.0655 (inactive),-0.527 (inactive),0.348 (inactive),0.981,-0.0087,0.837,1.38,-0.65
C=C[C@H](COC(C)=O)N(Cc1ccc(OC(C)=O)c(OC)c1)S(=O)(=O)c1ccc(Br)cc1,0.714,-2.08 (inactive),-0.569 (inactive),0.195 (inactive),-1.9 (inactive),1.12,0.0219,1.85,2.14,1.75
COC(=O)C1=CC(CCCO)=CC(C2CC2)N(Cc2sc3ccccc3c2Cl)C=C1C(=O)OC (stereo not given),0.351,-3.83 (inactive),0.989 (inactive),-0.464 (inactive),0.106 (inactive),2.17,0.19,0.688,0.806,-0.112
[N-]=[N+]=NCc1ccccc1C[C@]1(C(=O)O)N=C(c2ccc(OCCCO)cc2)O[C@H]1c1ccccc1CN=[N+]=[N-],-0.0602,-1.42 (inactive),-0.046 (inactive),2.87 (inactive),2.69 (inactive),1.66,0.0342,0.171,0.48,-0.0214
Cc1ccc(S[C@]2(C(=O)NCC(C)C)CC(=O)N(Cc3ccccc3)[C@@H]2c2ccc(CO)cc2I)cc1,0.185,-2.48 (inactive),0.229 (inactive),0.856 (inactive),1.27 (inactive),0.176,0.0422,0.298,0.835,2.21
CC(C)c1ccc(NN2C(C(O)c3c(F)cccc3Cl)C=CC3C(=O)N(c4ccccc4)C(=O)C32)cc1 (stereo not given),0.658,-0.78 (inactive),-0.53 (inactive),-0.519 (inactive),0.746 (inactive),1.47,0.765,0.213,-0.164,-0.182
COCCOC(=O)N1C(=O)[C@@]2(c3ccccc31)[C@H](C(=O)Nc1nc3ccccc3s1)[C@H]1C(=O)O[C@H](c3ccccc3)[C@H](c3ccccc3)N1[C@@H]2c1ccc(OCCO)cc1,0.931,-2.34 (inactive),-0.706 (inactive),-0.878 (inactive),-0.523 (inactive),0.82,0.038,0.488,1.25,1.12
CN(C)CCCNC(=O)[C@@]1(Cc2ccccc2I)c2ccccc2C(=O)N(Cc2ccccc2C(F)(F)F)[C@H]1c1ccc(CO)cc1,-0.753,-5.77 (inactive),-0.233 (inactive),0.351 (inactive),-0.742 (inactive),0.154,-0.162,-1.08,0.135,-0.678
COC(=O)[C@@]1(Cc2ccc(F)cc2)[C@H]2c3cc(C(=O)N4CCCC4)n(Cc4cccc5ccccc45)c3C[C@H]2CN1C(=O)c1ccccc1,0.255,-1.8 (inactive),0.233 (inactive),0.397 (inactive),0.422 (inactive),0.95,0.434,0.341,-0.0286,-0.408
COCCOC(=O)N1C(=O)[C@@]2(c3cc(C#CC4=CCCCC4)ccc31)[C@H](C(=O)N1CCc3cc(OC)c(OC)cc3C1)[C@H]1C(=O)O[C@H](c3ccccc3)[C@H](c3ccccc3)N1[C@@H]2c1ccccc1OCCO,0.192,-1.3 (inactive),0.597 (inactive),0.0736 (inactive),-1.14 (inactive),0.154,0.0939,0.198,0.274,2.05
CC(C)OC(=O)CC(=O)CC(O)c1ccc(C#N)cc1 (stereo not given),-0.0818,-1.68 (inactive),-0.577 (inactive),-0.583 (inactive),-1.27 (inactive),-0.425,0.0816,2.11,2,-0.305
CO[C@H]1O[C@H](CO)[C@@H](OC(=O)Nc2ccc(Oc3ccccc3)cc2)[C@H](OC(=O)Nc2ccccc2)[C@H]1OC(=O)Nc1ccccc1,1.07,-5.1 (inactive),-2.24 (inactive),0.512 (inactive),-1.64 (inactive),0.693,0.167,0.546,0.76,1.86
O=C1C[C@]2(c3ccc([N+](=O)[O-])cc3)C(=O)N(CC(F)(F)F)c3cc(CO)ccc3[C@H]2N1CC12CC3CC(CC(C3)C1)C2,-0.171,-1.89 (inactive),-0.892 (inactive),-0.698 (inactive),0.0632 (inactive),-0.143,0.0091,-0.662,-0.156,0.277
CCN(CC)c1ccc(N2CC=CC34O[C@@H]5/C=C\CCCOC(=O)C5[C@H]3C(=O)N(C(CO)C(C)C)[C@@H]4C2=O)cc1 (stereo not given in full),-0.297,-0.245 (inactive),2.75 (inactive),-0.0939 (inactive),0.119 (inactive),-0.819,-0.128,0.006,-1.2,0.0008
C=C[C@@H](COC(C)=O)N(Cc1ccc([N+](=O)[O-])cc1)S(=O)(=O)c1ccc(Br)cc1,0.191,-1.97 (inactive),-0.91 (inactive),0.661 (inactive),0.127 (inactive),0.861,0.0869,0.474,0.0176,0.956
COCCOC(=O)N1C(=O)[C@@]2(c3cc(C#CCCO)ccc31)[C@H](C(=O)NC[C@H](O)c1ccccc1)[C@H]1C(=O)O[C@H](c3ccccc3)[C@H](c3ccccc3)N1[C@@H]2c1ccc(O)cc1,0.0418,-0.612 (inactive),-1.16 (inactive),-1.29 (inactive),-0.201 (inactive),0.276,-0.0136,0.581,1.12,1.79
COCCOC(=O)N1C(=O)[C@@]2(c3cc(C#CCNC(N)=O)ccc31)[C@H](c1ccc(OCCO)cc1)N1[C@H](c3ccccc3)[C@H](c3ccccc3)OC(=O)[C@H]1[C@@H]2C(=O)N1CCc2cc(OC)c(OC)cc2C1,0.426,-0.0916 (inactive),-1.59 (inactive),-0.471 (inactive),-0.644 (inactive),0.175,-0.0136,0.0053,-0.193,0.815
CC(C)C(=C=CC[C@H](O)c1cccc(OCCO)c1)C[C@H](O)COCc1ccccc1,0.148,-0.33 (inactive),-0.457 (inactive),1.82 (inactive),0.526 (inactive),1.24,0.167,1.03,0.33,2.09
[N-]=[N+]=NCc1ccccc1C[C@]1(C(=O)NCC(O)CO)N=C(c2ccc(OCCCO)cc2)O[C@H]1c1ccccc1N=[N+]=[N-] (stereo not given in full),0.376,-2.54 (inactive),-0.000841 (inactive),0.241 (inactive),-1.78 (inactive),0.22,0.403,0.26,0.67,-1.48
O=C(O)[C@H]1C[C@H]2C(=O)NCC(=O)N2[C@H]1c1ccc(O)cc1,-0.0071,-0.283 (inactive),-0.642 (inactive),-0.13 (inactive),-0.108 (inactive),-0.54,-0.168,0.562,-0.0135,0.751
CCCNC(=O)[C@@H]1c2ccccc2C(=O)N(Cc2ccccc2)[C@H]1c1ccc(CO)cc1,-0.0869,-1.98 (inactive),-0.112 (inactive),-0.179 (inactive),0.0988 (inactive),0.624,-0.0405,-0.468,-0.221,-0.461
N#Cc1ccc(NN2C(C(O)c3ccc([N+](=O)[O-])cc3)C=CC3C(=O)N(c4ccccc4)C(=O)C32)cc1 (stereo not given),0.72,0.845 (inactive),-0.245 (inactive),-0.525 (inactive),0.516 (inactive),0.323,0.137,-0.169,0.303,-0.261
CCOC(=O)C1=CCC(c2ccc([N+](=O)[O-])cc2)N(S(=O)(=O)c2ccc(C)cc2)C1 (stereo not given),0.0898,-3.94 (inactive),0.203 (inactive),0.687 (inactive),0.264 (inactive),0.653,0.111,0.242,0.103,-0.377
COc1ccc([Si](C)(C)[C@H]2[C@H](CC(=O)N(CCO)Cc3ccccc3)O[C@@]3(C(=O)N(Cc4cccc(N5CCC5=O)c4)c4ccccc43)[C@@H]2C)cc1,0.526,-6.85 (inactive),-0.216 (inactive),0.469 (inactive),-0.854 (inactive),0.0587,-0.0221,0.795,0.278,2.05
COC(=O)c1ccc(C23CC2(C(NP(=O)(c2ccccc2)c2ccccc2)c2ccccc2)C3)cc1 (stereo not given),0.211,-2.07 (inactive),0.523 (inactive),-1.14 (inactive),-0.0812 (inactive),1.7,0.178,0.862,1.64,-0.803
O=C1O[C@H](c2ccccc2)[C@H](c2ccccc2)N2[C@H]1[C@@H](C(=O)O)[C@]1(C(=O)Nc3ccc(C#CC4(O)CCCCCC4)cc31)[C@H]2c1ccc(OCCO)cc1,-0.0477,-0.551 (inactive),-1.01 (inactive),5.5 (inactive),14.7 (active),1.52,0.122,0.477,0.617,0.258
COc1cc(CO)ccc1OC(C)=O,0.226,-2.07 (inactive),-0.433 (inactive),0.0918 (inactive),-0.874 (inactive),0.683,-0.308,0.867,0.388,1.05
CN(C)CCCCCCNC(=O)[C@H]1C[C@H]2C(=O)N[C@@H](CCCCN)C(=O)N2[C@H]1c1ccc(O)cc1,1.79,0.253 (inactive),-0.26 (inactive),0.0124 (inactive),0.737 (inactive),2.68,1.39,3.35,3.24,2.05
COc1cc2c(cc1O)C(C)N(Cc1cccc(OC(F)(F)F)c1)CC2 (stereo not given),0.475,-0.842 (inactive),-0.334 (inactive),0.506 (inactive),1.66 (inactive),0.395,0.0528,1.7,1.91,0.204
